Cycloheximide cs: Cycloheximide Counterscreen for Small Molecule Inhibitors of Shiga Toxin; cell reporter, cycloheximide protein synthesis inhibition counterscreen; max response, %; 300,000 compounds, 12% hits; in the data active = max response mostly above about 13%, no sharp cut-off; inactive = mostly below about 14%; also: read at 38.3 µM for the half of the compounds with a filed dose; 0% is about no effect
Pf growth 96h: Primary qHTS for delayed death inhibitors of the malarial parasite plastid, 96 hour incubation | P. falciparum luciferase reporter growth, 96 h | Potency, µM (highest dose often 28.7 µM), for inactives: top-dose activity change, negative = inhibition, hits mostly inhibitors | 320,000 compounds, 6.9% hits | AID 504834, 2011; active = well fitted inhibition curve with a large enough effect; inconclusive = small, poorly fitted or top-dose-only effect, or another doubt; inactive = no such curve, though single readings can be large or run the other way; also: potency is read from the fitted curve at half-maximal effect; % is scaled to controls: 0 for no effect and ±100 for the full control effect
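Two parasite generations (96 h, 37 C, 5% CO2) of compound exposure in infected erythrocytes (0.05% parasitemia, 2% hematocrit). Luciferase-reporter P. falciparum; decreased luminescence indicates inhibited growth, aimed at apicoplast-acting delayed death.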
Pf growth 48h: Primary qHTS for delayed death inhibitors of the malarial parasite plastid, 48 hour incubation; P. falciparum luciferase growth in erythrocytes, 48 h; Potency, µM (doses to about 28.7 µM), for the others: at the top dose activity change, negative = inhibition, most hits filed as inhibitors; 310,000 compounds, 5.9% hits; active = well fitted inhibition curve with a large enough effect; inconclusive = small, poorly fitted or top-dose-only effect, or another doubt; inactive = no such curve, though single readings can be large or run the other way; also: potency is read from the fitted curve at half-maximal effect; % is scaled to controls: 0 for no effect and ±100 for the full control effect
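Parasite viability was followed by luminescence of a genomically integrated firefly luciferase. Cultures held 0.1% parasitemia at 2% hematocrit (final), incubated under 5% CO2 at 37 C.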
SARS PLpro yeast: qHTS of Yeast-based Assay for SARS-CoV PLP | S. cerevisiae expressing SARS-CoV PLpro, growth rescue | Potency, µM (series often up to 32.9 µM), inactives show top-dose activity, positive = growth rescue, actives largely listed as activators | 330,000 compounds, 0.19% hits | AID 485353, 2010; also: potency is read from the fitted curve at half-maximal effect; 0% is about no effect; nearly all actives have a fitted effect of over 55% in size
NS1 inh: qHTS Assay for Inhibitors of Influenza NS1 Protein Function. Potency, µM (doses to about 46.1 µM), for inactives: at the highest dose activity, positive = more growth. AID 2326, 2010. 270,000 compounds, 0.4% hits; also: potency is read from the fitted curve at half-maximal effect; actives are rising curves; nearly all actives have a fitted effect of over 50% in size
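Compounds were scored for reversing the slow growth caused by influenza A NS1 in S. cerevisiae, measured by optical density at 600 nm. Assay medium contained 2% galactose at pH 6.0; NS1-free yeast of the same strain were the positive control.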
Shiga toxin inh: A qHTS for Small Molecule Inhibitors of Shiga Toxin | Vero cells, Shiga toxin protein synthesis inhibition reporter | inhibition, % at 38.7 µM | 290,000 compounds, 9.2% hits; in the data active = inhibition mostly above about 28%, no sharp cut-off; inactive = mostly below about 43%; also: 0% is about no effect
* marks the source's active call; other numbers are inactive results; ? = inconclusive; · = no result shown; + = active, no number. In the library only some 21% were active in any assay of this set; here they are far more common. Unless noted, calls follow the shape of the full dose curve.

SMILES	Cycloheximide cs	Pf growth 96h	Pf growth 48h	SARS PLpro yeast	NS1 inh	Shiga toxin inh
C[C@@H](N)[C@@H](O)c1ccc(O)c(O)c1	·	0.6µM*	0%	·	·	·
Cc1ccccc1NC(=O)NC1(C(=O)NCC2CCCO2)CCCCC1 (configuration not stated)	-1	11%	11%	-6%	0%	11
CC(=O)c1cnc(Nc2nc(C)c3cc(C)c(C)cc3n2)nc1C	-1	13µM*	2%	6%	-3%	24
Cc1ccc(CN2CCC(C(=O)Nc3cccc(-c4cccc(F)c4)c3)CC2)o1	-2	4.7µM*	28%	-4%	-5%	-7
Cc1ccc(NC(=O)COC(=O)c2ccccc2Nc2ccccc2)cc1	4	-22%	1%	12%	11%	13
CCOC(=O)N1CCN(C(=O)c2ccc3c(c2)N(Cc2ccccc2)CCS3)CC1	-3	12µM*	?	1%	-1%	-1
COc1cc(/C=C2/C(=O)N(C)C(=S)N2C)ccc1OCc1cccc(F)c1	-2	3.3µM*	-1%	-4%	9%	3
Cc1nc2cc(NC(=O)COc3ccc(C#N)cc3)ccc2n1-c1ccccc1	8	?	-9%	?	-17%	-7
COc1ccc(C(=O)NC(=S)NCc2ccccc2)cc1OC	-1	10%	-8%	2%	-4%	1
COCc1cc(Sc2ccc(Cl)cc2Cl)nc(-c2ccccc2)n1	-1	?	12µM*	-2%	5%	8
Cc1nc2ccccc2nc1N/N=C/c1ccc(O)cc1	40*	41%	27%	-3%	-4%	53*
CCN(CC)S(=O)(=O)c1cc(NC(=S)NC(=O)C2CCCC2)ccc1C	·	·	·	-2%	·	·
CC(C)CCN1CCN(C2CSCCSC2)CC1CCO (configuration not stated)	0	120%	25%	-1%	1%	7
CCN1C(=O)[C@H]2[C@@H](c3ccc(Cl)cc3)N3C(=O)CN(CCOC)C(=O)[C@@]3(C)[C@H]2C1=O	-3	11%	32%	-1%	-3%	-3
FC(F)(F)C(Oc1nc(NC2CCCCC2)nc(N2CCOCC2)n1)C(F)(F)F	-1	?	12µM*	-13%	-81%	1
CCc1cccc(CC)c1-n1c(SCc2cc(=O)n3ccsc3n2)nnc1-c1cccnc1	-3	10µM*	15µM*	5%	-4%	-20
COc1ccc(CNC(=O)C2CCN(S(=O)(=O)c3ccccc3)CC2)cc1	-2	?	-11%	3%	1%	-3
CNC(=O)COc1ccc2oc3c(c2c1)CCCC3	9	24%	17%	1%	-13%	19
O=C(CSc1nc2ccccc2[nH]1)c1ccc(Cl)s1	39*	·	?	-4%	3%	86*
Cc1ccc([N+](=O)[O-])cc1-c1[nH]c(-c2ccc(O)c(O)c2)nc1-c1ccccc1	-4	20%	·	23%	24%	1
COc1ccc(OC)c(S(=O)(=O)NCc2cn3cccc(C)c3n2)c1	0	128%	-13%	19%	-4%	-3
CC(C)C(C(=O)NCc1ccco1)N(Cc1ccco1)C(=O)CNS(=O)(=O)c1ccccc1 (configuration not stated)	1	0%	-10%	2%	4%	-3
Cc1ccc(C(=O)NC2CC3CCCC(C2)N3C(=S)NCc2ccco2)cc1 (configuration not stated)	1	33%	10µM*	-2%	-3%	-8
CCCCC(=O)NC(=S)Nc1nnn(CCC)n1	11	?	-4%	1%	·	19
COc1ccc(-c2nnc(SCCc3ccccc3)n2N)cc1	16	·	23%	-3%	-19%	24*
SMILES	Cycloheximide cs	Pf growth 96h	Pf growth 48h	SARS PLpro yeast	NS1 inh	Shiga toxin inh
CCN(CC(=O)Nc1ccc2c(c1)OCCO2)CC(=O)Nc1ccc2c(c1)OCO2	15	-36%	?	3%	·	21
COc1cc(C(Nc2ccc(S(=O)(=O)NCC3CCCO3)cc2)C(=O)NC(C)(C)C)cc(OC)c1OC (configuration not stated)	-4	?	2.1µM*	-3%	-8%	-3
C/C(=N\NC(=O)c1nnn(-c2nonc2N)c1-c1cccs1)c1ccc(O)cc1	3	12µM*	12µM*	18%	12%	5
COc1ccc(CCNC(=O)c2ccc(CN3CCC(Cc4ccccc4)CC3)cc2)cc1	7	?	?	-2%	10%	-3
Brc1ccc(-c2ccc(/C=N/Nc3nc(N4CCOCC4)nc(N4CCOCC4)n3)o2)cc1	3	11%	12µM*	-1%	·	-4
COc1cc(NC(=O)CSc2nc3ccccc3cc2Cc2ccccc2)cc(OC)c1	-1	?	12µM*	3%	6%	-9
CC(C)OCCCNC(=O)COc1ccc2oc3c(c2c1)CCCC3	7	4.1µM*	-19%	-11%	-36%	26
O=C(/C=C/c1ccccc1Cl)c1ccc(O)cc1	29*	?	52%	-8%	-68%	54*
N#Cc1ccc(OCC(=O)N2CCCC2=O)cc1	·	6%	?	0%	·	·
CCOP(=O)(c1ccccc1)C(O)c1ccc(F)cc1 (configuration not stated)	-2	7.4µM*	-5%	19%	4%	-5
CCC(C)c1ccc(NC(=O)CSc2nncn2N)cc1 (configuration not stated)	26	81%	51%	-7%	7%	35
COc1ccc(CNC(=O)c2csc(Cc3ccccc3)n2)cc1	21*	62%	1%	?	-12%	64*
CN(Cc1nccn1C)C(=O)C1CCC(=O)N(Cc2cccc(C(F)(F)F)c2)C1 (configuration not stated)	-2	5%	12%	-4%	5%	-6
COc1ccc(C(CC(=O)O)NC(=O)COc2ccc(C)cc2)cc1OC (configuration not stated)	-6	?	-8%	-14%	6%	-11
CCC(C(=O)NC1CCCC1)n1nc(C)n2c(cc3occc32)c1=O (configuration not stated)	2	-2%	-9%	3%	15%	-3
CCN(C(=O)COC(=O)c1ccc(C=O)cc1)c1c(N)n(Cc2ccccc2)c(=O)[nH]c1=O	·	?	-5%	5%	·	·
COC(=O)c1ccc(N2CCN(C)CC2)c(NC(=O)c2cccs2)c1	13	20%	22%	9%	-6%	-3
Cc1ccc(S(=O)(=O)NCC(c2cccnc2)N2CCc3ccccc32)cc1 (configuration not stated)	-4	62%	?	-8%	11%	1
